Experimental data published in PubChem BioAssay (NCI).
The panel holds about 79,000 compounds, 15% with a hit somewhere; the sample as a whole holds those more often. Unmarked numbers belong to inactive results. Active and inactive are the calls of the source. Cut-off read from the data, not from the text of the source: active = growth inhibition above about 70%; inactive = the rest.

Test: NCI Yeast Anticancer Drug Screen. Data for the rad18 strain (AID 177)
Conditions: S. cerevisiae rad18 mutant growth inhibition, stronger effect = higher value
Procedure: Growth inhibition of yeast strains with defined genetic alterations is measured as a screen for potential anti-cancer activity. Selected strains with alterations in DNA damage repair or cell cycle control were exposed to compounds and growth inhibition was measured relative to vehicle treated controls. The strain used in this assay is rad18

SMILES	growth inhibition (at 1.2 µM) [%]	growth inhibition (at 3.7 µM) [%]	growth inhibition (at 11.0 µM)	growth inhibition (at 33.0 µM)	growth inhibition (at 100.0 µM)
CS(=O)(=O)OCCN(CCOS(C)(=O)=O)c1ccc(C=Nc2ccc(-c3csc(COc4ccccc4)n3)cc2)cc1	15	61	84% (active)	95% (active)	91% (active)
COc1ccc(C(NCCNC(c2ccc(OC)c(OC)c2)c2cc3c(cc2O)OCO3)c2cc3c(cc2O)OCO3)cc1OC (stereo not given)	-4	-4	8%	75% (active)	98% (active)
COc1nc2c(c(=O)n1C)N=C(c1ccccc1)[C@H](C(CC(=O)c1ccccc1)c1ccccc1)C(c1ccccc1)N2 (stereo not given in full)	37	47	50%	46%	67%
CC1OC(O[C@H]2/C=C/C=C/C=C/C=C/C=C/C=C/C=C/[C@H](C)[C@@H](O)[C@@H](C)[C@H](C)OC(=O)C[C@H](O)C[C@H](O)CC[C@@H](O)[C@H](O)C[C@H](O)C[C@]3(O)C[C@H](O)[C@@H](C(=O)O)[C@H](C2)O3)C(O)C(N)C1O (stereo not given in full)	-20	35	97% (active)	98% (active)	97% (active)
Cc1cc2c(cc1C)[n+]([O-])c(-c1nc3ccccc3s1)c(N)[n+]2[O-]	4	20	36%	63%	91% (active)
C=C1C(=O)OC2CC1C(OC(C)=O)C/C(C)=C/CC/C(C)=C\CCC2(C)O (stereo not given)	-15	1	15%	49%	91% (active)
OC(/C=C/c1ccccc1)(Cc1cc(-c2ccccc2)n[nH]1)c1ccccc1 (stereo not given)	12	12	11%	15%	24%
S=c1[nH]c2cc3ccccc3cc2[nH]1	-9	2	11%	18%	17%
